From PubChem BioAssay (NCI) come the findings set out here.

Molecules are shown by their SMILES. The panel holds about 83,000 compounds, 20% with a hit somewhere; the sample as a whole holds those more often.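 Single-concentration screen, 48 h exposure, 96-well plates. Endpoint: percent growth. Below 10 = active.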 Unmarked numbers belong to inactive results. Activity calls are given as the source filed them.

Test in all cases: NCI-60 one-dose screen, 48 h (100 = growth as untreated, 0 = no growth, -100 = all killed)
One test deals with EKVX NSCLC. The conditions noted are these: 10 µM unless noted.
A further test relates to SN12C renal. The note with it: 10 µM unless noted.
A further test deals with UO-31 renal. The note with it: 10 µM unless noted.
A further test deals with TK-10 renal. The note with it: 10 µM unless noted.
A further test deals with ACHN renal. The conditions noted are these: 10 µM unless noted.
The next test has as its system CAKI-1 renal. The note with it: 10 µM unless noted.
The test system of another test is A498 renal. The conditions noted are these: 10 µM.
A further test concerns HL-60(TB) leukemia. The conditions noted are these: 10 µM unless noted.
A further test deals with MOLT-4 leukemia. The note with it: 10 µM unless noted.
A further test has as its system SR leukemia. The conditions noted are these: 10 µM unless noted.
The subject of another test is OVCAR-8 ovarian. The conditions noted are these: 10 µM unless noted.
In a further test the test system is OVCAR-5 ovarian. The conditions noted are these: 10 µM unless noted.
A further test concerns OVCAR-4 ovarian. The note with it: 10 µM unless noted.
Another test relates to SK-OV-3 ovarian. The conditions noted are these: 10 µM unless noted.
Another test concerns OVCAR-3 ovarian. The note with it: 10 µM unless noted.
For the next test, the system named is HS 578T breast. The conditions noted are these: 10 µM unless noted.
The test system of another test is CCRF-CEM leukemia. The conditions noted are these: 10 µM unless noted.
Another test concerns IGROV1 ovarian. The note with it: 10 µM unless noted.
The next test deals with RPMI-8226 leukemia. The note with it: 10 µM unless noted.
A further test has as its system SK-MEL-2 melanoma. The note with it: 10 µM unless noted.

For the compound `CC1=C(O)[C@@](C)(CCCCC[C@H](C)CCCCc2ccc(O)cc2)OOC1=O`, the growth with EKVX NSCLC was 95.4%; in the test with SN12C renal it was 88.5%; in the test on UO-31 renal it was 68.8%; in the test on TK-10 renal it was 129%; with ACHN renal, 97.5%; in the test on CAKI-1 renal it was 80.6%. Moreover, the growth is 119% with A498 renal; 84.4% in the test on HL-60(TB) leukemia; 86% in the test with MOLT-4 leukemia; 50.1% in the test on SR leukemia; 93.4% in the test with OVCAR-8 ovarian; 103% in the test on OVCAR-5 ovarian. Besides, the growth in the test with OVCAR-4 ovarian was 100%; in the test with SK-OV-3 ovarian it was 106%; with OVCAR-3 ovarian, 86.5%; in the test with HS 578T breast, 98.1%.

Take `O=C1OCC2=C1C(c1ccccc1)c1cc3c(cc1N2)OCO3` (centres undefined): the growth in the test on EKVX NSCLC is 48%; with SN12C renal it was 21.5%; in the test with UO-31 renal, 45.6%; with TK-10 renal, 56.9%; in the test on ACHN renal it was 27.1%; with CAKI-1 renal, 38.8%. The growth in the test on A498 renal was -6.52% (active); with HL-60(TB) leukemia it was 2.29% (active); in the test on CCRF-CEM leukemia, 11.6%; in the test with MOLT-4 leukemia, 21.2%; in the test on SR leukemia, 8.69% (active); in the test with OVCAR-8 ovarian it was 5.45% (active). The growth in the test with OVCAR-5 ovarian is 43.5%; in the test with OVCAR-4 ovarian, 41.4%; in the test with SK-OV-3 ovarian, 2.36% (active); in the test on IGROV1 ovarian, 36.4%; with OVCAR-3 ovarian it was -46% (active); with HS 578T breast it was 43.2%.

For `CCOC(=S)S[C@H]1C[C@@H]2[C@H](CC[C@]3(C)C(=O)CC[C@@H]23)[C@@]2(C)CCC(=O)C=C12`, the growth with EKVX NSCLC was 102%; in the test on SN12C renal it was 93.9%; with UO-31 renal, 97.3%; in the test with TK-10 renal, 100%; in the test with ACHN renal, 109%; in the test with CAKI-1 renal, 99.6%. Besides, the growth with A498 renal is 110%; with HL-60(TB) leukemia, 101%; with CCRF-CEM leukemia it was 107%; with MOLT-4 leukemia it was 110%; in the test on SR leukemia, 106%; in the test on OVCAR-8 ovarian it was 100%. In addition, the growth with OVCAR-5 ovarian is 102%; in the test on OVCAR-4 ovarian it was 106%; with SK-OV-3 ovarian, 108%; with IGROV1 ovarian, 112%; in the test on OVCAR-3 ovarian, 115%; in the test with HS 578T breast, 108%.

On to `CCC(C)(C)[C@H](NC(=O)[C@H]1CCCCN1C)C(=O)N(C)[C@H](C[C@@H](OC(C)=O)c1nc(C(=O)N[C@@H](Cc2ccccc2)C[C@H](C)C(=O)O)cs1)C(C)C`, for which the growth in the test with EKVX NSCLC is 52.6%; in the test on SN12C renal, 17.5%; in the test with UO-31 renal, 32.9%; in the test on TK-10 renal it was 35.1%; in the test with ACHN renal, 11.4%; with CAKI-1 renal it was 29%. The growth with HL-60(TB) leukemia is -8.72% (active); with CCRF-CEM leukemia, 2.41% (active); in the test with MOLT-4 leukemia, 15.5%; in the test with SR leukemia, 6.11% (active); in the test with RPMI-8226 leukemia, 7.76% (active); with OVCAR-8 ovarian it was 14.2%. The growth in the test with OVCAR-5 ovarian was 42.5%; with OVCAR-4 ovarian, 40.4%; in the test on SK-OV-3 ovarian it was 38.1%; with IGROV1 ovarian, 17.5%; in the test on OVCAR-3 ovarian, 5.97% (active).

Regarding `CCCCNC(c1ccc(Cl)cc1)C(O)c1ccc(Cl)cc1` (centres undefined), the growth is 62.5% in the test on SK-MEL-2 melanoma; 36.9% in the test on UO-31 renal; 56.8% with TK-10 renal; 35.2% in the test on ACHN renal; 30.3% with CAKI-1 renal; 19.6% in the test on HL-60(TB) leukemia. Moreover, the growth with CCRF-CEM leukemia was 29.7%; in the test on MOLT-4 leukemia, 9.52% (active); in the test with SR leukemia, -34.2% (active); in the test on RPMI-8226 leukemia it was -15.1% (active); in the test with OVCAR-8 ovarian it was 49%; in the test with OVCAR-5 ovarian, 56%. Moreover, the growth was 65.9% in the test with OVCAR-4 ovarian; 79.6% in the test with SK-OV-3 ovarian; 27% in the test on IGROV1 ovarian; 55.6% in the test on OVCAR-3 ovarian; 64.2% with HS 578T breast.

`Cc1c2cc(Cl)c3ccccc3c2c[n+]2ccccc12`: the growth is 43.2% in the test on EKVX NSCLC; -19.4% (active) with SN12C renal; 62% in the test on UO-31 renal; 93.3% in the test on TK-10 renal; 92.2% in the test with ACHN renal; 90.2% in the test with A498 renal. Besides, the growth was 62.3% with HL-60(TB) leukemia; 35.5% in the test with CCRF-CEM leukemia; 1.48% (active) in the test on MOLT-4 leukemia; -11.7% (active) in the test with SR leukemia; -1.69% (active) with OVCAR-8 ovarian; 77.6% in the test on OVCAR-5 ovarian. Besides, the growth in the test with OVCAR-4 ovarian was 30.3%; in the test on SK-OV-3 ovarian it was 66.6%; with IGROV1 ovarian, 19.9%; in the test on OVCAR-3 ovarian it was 4.55% (active); in the test on HS 578T breast, -33.2% (active).

Take `CC(=O)Oc1ccccc1C(=O)NCCC[Se]C#N`: the growth in the test with SN12C renal is -17.3% (active); with UO-31 renal it was -37.8% (active); with TK-10 renal, -65.7% (active); in the test with ACHN renal it was 6.63% (active); in the test on CAKI-1 renal it was 0.654% (active); in the test on A498 renal, -2.68% (active). In addition, the growth was 5.1% (active) with HL-60(TB) leukemia; 22.9% with CCRF-CEM leukemia; 10.7% in the test with MOLT-4 leukemia; 91.1% in the test on RPMI-8226 leukemia; -13.9% (active) in the test on OVCAR-8 ovarian; 83.3% with OVCAR-5 ovarian. The growth in the test with OVCAR-4 ovarian is 57.2%; in the test on SK-OV-3 ovarian, 32.6%; in the test with IGROV1 ovarian it was 10.8%; in the test with OVCAR-3 ovarian, -5.3% (active); in the test with HS 578T breast, 17.1%.

For the compound `Nc1ccc2c(c1)Cc1cc(Br)ccc1-2`, the growth is 85.3% in the test on SN12C renal; 49% with UO-31 renal; 123% in the test with TK-10 renal; 106% with ACHN renal; 98.1% in the test on CAKI-1 renal; 76.4% in the test on A498 renal. The growth in the test on CCRF-CEM leukemia was 50%; in the test with MOLT-4 leukemia it was 71%; in the test with SR leukemia, 84.6%; in the test with RPMI-8226 leukemia, 79.8%; in the test on OVCAR-8 ovarian it was 107%; with OVCAR-5 ovarian, 110%. Further, the growth was 99.9% in the test on OVCAR-4 ovarian; 101% in the test with SK-OV-3 ovarian; 104% with IGROV1 ovarian; 114% with OVCAR-3 ovarian; 111% in the test on HS 578T breast.

As for `Cn1cc(C2=C(c3cn(C4CCN(Cc5ccccn5)CC4)c4ccccc34)C(=O)NC2=O)c2ccccc21`, the growth in the test on EKVX NSCLC is 83.4%; in the test on SN12C renal, 81.1%; with TK-10 renal, 56.3%; in the test on ACHN renal, 63.8%; in the test with CAKI-1 renal, 50.8%; with A498 renal, 88.1%. For the same compound, the growth in the test with HL-60(TB) leukemia is 39.8%; in the test on CCRF-CEM leukemia, 112%; with MOLT-4 leukemia it was 85.7%; in the test on SR leukemia it was 7.89% (active); with RPMI-8226 leukemia, 107%; in the test with OVCAR-8 ovarian, 78.8%. Besides, the growth with OVCAR-5 ovarian is 31.2%; with OVCAR-4 ovarian, 76.8%; in the test with SK-OV-3 ovarian, 83.5%; in the test on IGROV1 ovarian, 33.9%; in the test on OVCAR-3 ovarian it was 90.3%.
